Source: PubChem BioAssay AID1851 (National Center for Advancing Translational Sciences (NCATS), 2009)
Screen size: about 16,000 compounds; about 5,100 (32%) were called active. Roughly 25% stayed inconclusive and do not appear here. Calls follow the shape of the dose curve; as a rule, active = well fitted curve in the direction sought with a large enough effect; inconclusive = small, poorly fitted or top-dose-only effect, or effect the other way; inactive = no such curve, though single readings can be large or run the other way. This is one part of the list. Peptide text beside a SMILES is read from it.

Biological target: Cytochrome P450 3A4 (Homo sapiens) (UniProt P08684)
Sequence (P08684 whole entry, looked up): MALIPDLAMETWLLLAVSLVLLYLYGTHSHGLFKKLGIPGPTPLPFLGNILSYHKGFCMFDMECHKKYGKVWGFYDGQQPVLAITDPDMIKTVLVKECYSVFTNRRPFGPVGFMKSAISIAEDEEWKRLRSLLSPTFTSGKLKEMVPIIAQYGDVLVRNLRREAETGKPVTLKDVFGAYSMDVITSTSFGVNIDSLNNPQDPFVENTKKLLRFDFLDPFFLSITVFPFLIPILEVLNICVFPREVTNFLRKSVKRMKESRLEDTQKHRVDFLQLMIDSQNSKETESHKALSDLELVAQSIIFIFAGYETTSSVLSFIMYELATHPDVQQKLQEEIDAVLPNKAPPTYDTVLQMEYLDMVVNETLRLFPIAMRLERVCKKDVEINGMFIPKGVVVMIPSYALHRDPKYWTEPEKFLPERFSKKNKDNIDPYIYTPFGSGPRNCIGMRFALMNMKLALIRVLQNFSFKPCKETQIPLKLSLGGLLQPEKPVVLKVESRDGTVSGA
Assay: Cytochrome panel assay with activity outcomes
Details: recombinant CYP, pro-luciferin dealkylation, luminescence, p450-cyp3a4; series mostly up to 57.1 µM; activity, negative = inhibition: at the top concentration
% is scaled to controls: 0 for no effect and ±100 for the full control effect.

AC50, inactive:
CC(=O)N[C@@H](CC(=O)O)C(=O)N[C@@H](CCC(=O)O)C(=O)O (Ac-Asp-Glu-OH)
Cc1c(C)c2c(c(C)c1O)CC[C@@](C)(CCC[C@@H](C)CCC[C@@H](C)CCCC(C)C)O2

AC50, active:
CCOc1ccc(N(CCC#N)S(=O)(=O)c2ccc(OC)cc2)cc1 11.2 µM
COc1ccc(Oc2ncc3nc(-c4ccc(F)cc4)c(=O)n(Cc4cccs4)c3n2)cc1 15.8 µM
Cc1cnc(NC(=O)CSc2ccc(Cl)cc2)s1 15.8 µM
O=c1c2ccc([N+](=O)[O-])c3cccc(c32)c2nc3ccccc3n12 0.891 µM
c1ccc(C(c2ccccc2)N2CC[C@@]3(CCCNC3)C2)cc1 7.94 µM
CN(Cc1ccco1)c1ccnc(-c2cccc(C#N)c2)n1 12.6 µM
C/C(=N\OC(=O)NC1CCCCC1)c1sc(-c2ccccc2)nc1C 15.8 µM
CC(C)Cn1c(SCC(=O)c2c(N)n(C)c(=O)n(C)c2=O)nc2ccccc21 2.51 µM
O=C(/C=C\c1ccc(O)c(O)c1)OCCc1ccccc1 15.8 µM
O=C1CCCC2=C1C(c1ccc(Cl)cc1)C1C(=O)c3ccccc3C1=N2 (configuration not stated) 14.1 µM
COc1cccc(-c2nccc(NCc3cnc(C)cn3)n2)c1 6.31 µM
COc1cc(-c2nnc(SCC3(c4ccccc4)OCCO3)o2)cc(OC)c1OC 4.47 µM
O=c1c(-c2nnc(SCc3ccc(Cl)cc3Cl)o2)cccn1Cc1ccccc1 22.4 µM
Cc1ccc(C(=O)NNC(=O)CSc2nnc3c(n2)[nH]c2ccc(F)cc23)cc1 1.58 µM

activity, negative = inhibition, inactive:
COc1cnc(SCc2ccc(Cl)cc2)nc1Cl 6.01%
Cc1ccc(-c2ccc(=O)n(CC(=O)NCCN(C)C)n2)cc1 13%
CCCN1CCN(CCCNC(=O)Cn2nc(-c3ccc(C)cc3)ccc2=O)CC1 -25.4%
O=C(Nc1ccc2ncccc2c1)Nc1ccc2ncccc2c1 -24.8% [at 11.4 µM]
c1ccc2nc(C3=NCCN3)cnc2c1 -18.6%
C=CCNC(=S)N/N=C/c1ccc(OCc2ccccc2)cc1 -13.6%
OC[C@@H]1O[C@@H](n2cnc3c(NC4CCCC4)ncnc32)[C@H](O)[C@H]1O -10%
CCOC(=O)c1c(C)c(C)n2c1NC(=O)C2 -20.8% [at 11.4 µM]
Cc1cc(C(=O)C(=O)NC(C)C)c(C)n1-c1ccc([N+](=O)[O-])cc1 -1.9%
O=[N+]([O-])c1ccc2nc(-c3ccccc3)n(OCc3ccc(Cl)cc3)c2c1 1.45%
Nc1nc2ncc(CNc3ccc(C(=O)N[C@@H](CCC(=O)O)C(=O)O)cc3)nc2c(=O)[nH]1 -24.6% [at 25.6 µM]
